This is an account of results in PubChem BioAssay AID1851 (National Center for Advancing Translational Sciences (NCATS), 2009).

Each structure is given as a SMILES string. “And” between values parts separate entries of the source, which are not always exact repeats. Identical values can stand only once. Among all 16,000 compounds or so, about 5,800 (36%) were called active. Not shown: some 23% with an inconclusive outcome. Calls come from the whole dose curve; as a rule, active = well fitted curve in the direction sought with a large enough effect; inconclusive = small, poorly fitted or top-dose-only effect, or effect the other way; inactive = no such curve, though single readings can be large or run the other way. This is one part of the list. A structure can be active in one record and inactive in another.
% is set by controls: 0 for no effect and ±100 for the full control effect.

The experiment deals with Cytochrome P450 2C19 (Homo sapiens) (UniProt P33261). The experiment is described as follows: Cytochrome panel assay with activity outcomes. As to conditions: recombinant CYP, pro-luciferin dealkylation, luminescence, p450-cyp2c19; series mostly up to 57.1 µM.
Sequence of Cytochrome P450 2C19 (Homo sapiens) (P33261 whole entry, looked up): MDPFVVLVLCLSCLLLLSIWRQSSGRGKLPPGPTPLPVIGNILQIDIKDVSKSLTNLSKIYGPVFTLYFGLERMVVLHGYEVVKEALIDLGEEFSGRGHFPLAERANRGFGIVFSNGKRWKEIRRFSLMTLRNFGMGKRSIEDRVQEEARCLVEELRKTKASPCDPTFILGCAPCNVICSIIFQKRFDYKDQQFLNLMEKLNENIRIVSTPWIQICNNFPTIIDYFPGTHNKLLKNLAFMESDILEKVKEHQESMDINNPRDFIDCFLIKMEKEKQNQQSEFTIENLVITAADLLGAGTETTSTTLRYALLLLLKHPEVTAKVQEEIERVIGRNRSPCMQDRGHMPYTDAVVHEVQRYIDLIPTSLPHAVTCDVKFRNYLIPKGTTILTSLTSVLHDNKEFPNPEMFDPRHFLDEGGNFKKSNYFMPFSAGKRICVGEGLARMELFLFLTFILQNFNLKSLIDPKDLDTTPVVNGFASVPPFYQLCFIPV
As usually defined, the AC50 is the concentration giving half of the maximal activity seen. `CCSc1nc2sc3c(c2c(=O)[nH]1)CC(C)(CC)OC3` (stereo unspecified): the AC50 entry is “inactive”.

As for `CC(C)(C)C(=O)[C@H]([C@@H](c1ccccc1)N1CCOCC1)N1CCOCC1`, the activity, negative = inhibition was 27.5% [at 11.4 µM] (inactive).

Regarding `C(=N/Nc1nnc2c(n1)[nH]c1ccccc12)/c1cccnc1`, the activity, negative = inhibition is -3.42% [at 11.4 µM] (inactive). Consider `CCSc1nc2ccccc2n1C(=O)/C=C\c1ccc(OC)c(OC)c1`, for which the AC50 was 7.94 µM (active). For `O=C(CC(c1ccccc1)c1ccccc1)Nc1ccc2c(c1)OCCO2`, the AC50 is 2.82 µM (active). On the same count and under the same terms, the value for `CCOc1cc(NC(=S)NCC2CCCO2)c(OCC)cc1NC(=O)c1cccc(C)c1` (stereo unspecified) was 11.2 µM (active). For the compound `Cn1cc(-c2nc3cnc(Oc4ccccc4)nc3n(C)c2=O)c2ccccc21`, the AC50 result is “inactive”. The same measure, in the same setting: for `O=S(=O)(NCc1cccnc1)c1ccc(Cl)nc1` the value was 31.6 µM (active); for `CCCn1nnc(NC(=O)c2ccc(-c3cccc(Cl)c3)o2)n1`, 20 µM (active); for `COC(=O)N1CCC2(CCN(Cc3cc(C(F)(F)F)cc(C(F)(F)F)c3)CC2)CC1`, “inactive”. Same read-out and setting: the value for `Cc1noc(C)c1-c1nccc(NCc2cccnc2)n1` was 25.1 µM (active).

As for `Cc1cccc(CNc2ncncc2-c2cccc(NS(C)(=O)=O)c2)c1`, the AC50 is 6.31 µM (active). For the compound `COc1ccc2oc(-c3ccc(C)c(NC(=O)CSc4ccc(Cl)cc4)c3)nc2c1`, the AC50 was 0.562 µM (active). In the case of `Cc1nc2cnc(N3CCNCC3)nc2n(Cc2cccs2)c1=O`, the AC50 result is “inactive”. In the case of `O=C(O)c1c(-c2c3ccc(=O)cc-3oc3cc(O)ccc23)cc2ccccc2c1-c1ccccc1`, the activity, negative = inhibition is 25.6% [at 11.4 µM] (inactive).

In the case of `COc1cccc(-c2ccc3ncnc(Nc4ccccc4)c3c2)c1`, the AC50 was 0.501 µM (active). With `COCCN1C(=O)C(=O)/C(=C(/O)c2cccc(OC)c2)C1c1ccc(C)o1` (stereo unspecified), the AC50 result was “inactive”. On the same count and under the same terms, the value for `O=C(CSCc1ccccc1)Nc1cccc(C(=O)Nc2ccccc2C(=O)O)c1` was 11.2 µM (active); that for `Cc1ccc(S(=O)(=O)/N=C(/Nc2c(C)n(C)n(-c3ccccc3)c2=O)c2ccc(Cl)cc2)cc1` was “inactive”; that for `Cc1cc(C)n(C(=O)c2cc3ccccc3c(=O)o2)n1` was 1.58 µM (active). On the same count and under the same terms, for `COc1ccc(/C(C#N)=C/c2c(-c3ccc(Cl)cc3)nc3c(C)cccn23)cc1` the value was 3.16 µM (active). The same measure, in the same setting: the value for `Cc1cn2c(-c3ccncc3)nnc2s1` was “inactive”. Consider `Cc1c(C)c2c(C)[nH]nc2oc1=O`, for which the AC50 is 17.8 µM (active). For the compound `Cc1ccc2c(C)nc(Nc3nc(CSc4nc5ccccc5[nH]4)cc(=O)[nH]3)nc2c1`, the AC50 is 7.08 µM (active).

As for `Cc1ccccc1C(=O)NNC(=O)c1ccoc1C`, the AC50 result was “inactive”. Still for that read-out and setting: the value for `C=CCSC1=Nc2sccc2C2=NC(=O)CN12` was 7.94 µM (active); that for `COc1ccc(OC)c2[nH]c(=O)c(CCNC(=O)c3ccc(S(=O)(=O)N4CCCC4)cc3)cc12` was 11.2 µM (active); that for `COc1ccc2cc(C)c3nnc(SCC(=O)Nc4nc(-c5ccccc5)cs4)n3c2c1` was 5.01 µM (active).

Regarding `CC(=O)NC(NC(C)=O)c1ccc(Br)cc1`, the AC50 result is “inactive”. As to `N=C(N)[C@H](N=Nc1ccccc1)C(N)=O`, the activity, negative = inhibition is -26.2% [at 11.4 µM] (inactive). In the case of `CC(C)(C)C(=O)NC(=C(Cl)Cl)P(=O)(O)O`, the AC50 entry was “inactive”. Same read-out and setting: for `COc1ccc(CCNC(=O)CCCCCN2C(=O)c3ccccc3C2=O)cc1` the value was 2.51 µM (active); for `CN(C)c1ncc2nc(-c3cccs3)c(=O)n(C[C@H]3CCCO3)c2n1`, “inactive”. Regarding `O=C(NCc1ccco1)Nc1cccs1`, the AC50 was 11.2 µM (active). As to `COc1ccccc1NCc1nnc(SCC(=O)N/N=C/c2ccco2)n1-c1ccc(Cl)cc1Cl`, the AC50 is 4.47 µM (active). Regarding `CCOC(=O)c1cnc(N(C)C)nc1SC(=N)N`, the activity, negative = inhibition is 7.18% [at 11.4 µM] (inactive). Take `Cc1cc(NC(=O)CSc2nc3ccccc3c(=O)n2CCCC(=O)NCc2ccco2)n[nH]1`: the AC50 is 2.24 µM (active). In the case of `O=C(O)c1ccccc1C(=O)Nc1cc2c(cc1Br)-c1ccccc1C2=O`, the activity, negative = inhibition was -19.4% [at 11.4 µM] (inactive). On to `Nc1nc(N)[n+]([O-])c(N)c1NCO`, for which the activity, negative = inhibition was 33.1% [at 11.4 µM] (inactive). In the case of `O=C(O)C[C@H](S)C(=O)O`, the activity, negative = inhibition is 13.1% [at 11.4 µM] (inactive).

For `O=S(=O)(c1ccc(Cl)cc1)c1cnc(-c2cccnc2)nc1-c1ccccc1`, the AC50 was 2.82 µM (active).

As to `COC(=O)[C@@]1(Cc2ccccc2)[C@H]2c3cc(C(=O)N(C)C)n(Cc4c(CO)[nH]cc(C)c4=O)c3C[C@H]2CN1C(=O)c1ccccc1`, the concentration at half-maximal activity (AC50) was 3.16 µM (active). The same measure, in the same setting: for `COc1cc(C=O)ccc1OCCCOc1ccccc1C(=O)O` the value was “inactive”. Same read-out and setting: for `CC(C)(C)C(=O)[C@H]1[C@H](c2ccccc2)[C@@]2(N=C(c3ccccc3)OC2=O)C2c3ccccc3C=NN21` (stereo partly specified) the value was 1.12 µM (active); for `Cn1ncc(Cl)c1C(=O)Nc1cccnc1`, “inactive”; for `COc1ccccc1-c1nc(NC2CC2)c2ccccc2n1`, “inactive”. On the same count and under the same terms, for `Cc1ccc(C2NC(c3ccc(C)cc3)C(C)C(=NO)C2C)cc1` (stereo unspecified) the value was 0.562 µM (active); for `CN(Cc1ccco1)c1ccnc(-c2ccccc2C(F)(F)F)n1`, 7.94 µM (active); for `Cc1cccc(CSCCNC(=O)c2ccc(N(C)S(=O)(=O)c3ccccc3)cc2)c1`, 1.12 µM (active). Regarding `CC1=C/C(=N/O)C([C@H]2C=C(C)CC(C)(C)[C@@H]2O)C(C)(C)C1` (stereo partly specified), the AC50 was 1.58 µM (active). For `CO[C@@H]1/C=C\CC(=O)N[C@@H](C)C(=O)OC[C@@H](OC)[C@H](C)/C=C\CC(=O)OC[C@H]1C`, the activity, negative = inhibition was -30.6% [at 11.4 µM] (inactive). In the case of `O=S(=O)(c1ccccc1)N1CCC[C@@]2(CCN(C(c3ccccc3)c3ccccc3)C2)C1`, the AC50 entry is “inactive”.

In the case of `CCCSc1nc(SCC(=O)NCc2ccccc2)c2c3c(sc2n1)COC(C)(CC)C3` (stereo unspecified), the AC50 was 11.2 µM (active). As to `O=c1c(-c2ccc(Cl)cc2)nc2cncnc2n1Cc1ccccc1Cl`, the AC50 was 3.98 µM (active). On the same count and under the same terms, the value for `C[C@@H](CCc1ccc(O)cc1)NCCc1ccc(O)c(O)c1` was “inactive”; that for `COc1ccc(S(=O)(=O)Nc2ccc(F)cc2)c(C)c1C` was 0.0891 µM (active). On the same count and under the same terms, for `COc1ccc(S(=O)(=O)NC2(C(F)(F)F)N=C3SCCN3C2=O)cc1` (stereo unspecified) the value was 22.4 µM (active); for `Cc1ccc(S(=O)(=O)NCC(=O)N(CC(=O)NCc2ccco2)Cc2cccs2)cc1`, 14.1 µM (active). On the same count and under the same terms, the value for `COc1ccc(C(=O)N2CCC3(CCCN(CC(C)C)C3)CC2)cc1` was “inactive”. For `Cc1ccccc1NC1=NC(=S)N(c2ccccc2)C12CCOC(C)(C)C2` (stereo unspecified), the AC50 entry was “inactive”. On the same count and under the same terms, for `O=c1cc(O)cc(/C=C\c2ccc(O)c(O)c2)o1` the value was “inactive”. Same read-out and setting: the value for `Brc1ccc(/C=C/C=N/Nc2nc3ccccc3s2)cc1` was 3.55 µM (active); that for `O=C(N/N=C\c1cn(-c2ccccc2)nc1-c1ccccc1)c1ccc(Br)o1` was 2 µM (active); that for `CC1=C(C#N)C(Nc2ccc(Cl)cn2)(C(F)(F)F)C(=O)N1` (stereo unspecified) was 0.794 µM (active). Same read-out and setting: the value for `C=CCn1c(Cc2ccc(OC)cc2)nnc1SCC(=O)c1cccc([N+](=O)[O-])c1` was 14.1 µM (active). As for `O=C(c1cc(C(F)(F)F)cc(C(F)(F)F)c1)N1CCC2(CC1)CN(Cc1ccccc1)C2`, the AC50 result is “inactive”. The same measure, in the same setting: for `CCOc1cccc(/C(O)=C2/C(=O)C(=O)N(Cc3ccco3)C2c2ccncc2)c1` (stereo unspecified) the value was 10 µM (active); for `COc1ccc(CC(=O)Nc2cccc(/C(C)=N/NC(=O)c3cccc([N+](=O)[O-])c3)c2)cc1`, 14.1 µM (active). Take `CN(C)C(=O)c1ccc(-c2nc(NCc3cccnc3)c3ccccc3n2)cc1`: the AC50 result was “inactive”. Still for that read-out and setting: the value for `O=c1oc(-c2ccco2)nc2c1cnn2-c1ccccc1` was 7.08 µM (active); that for `COc1ccc(C(=O)Nc2cccc(OC(=O)c3ccc(C)c(C)c3)c2)cc1` was 7.94 µM (active). Still for that read-out and setting: the value for `O=C(Cc1ccccc1)NCCSCc1ccc(Cl)cc1` was 2.24 µM (active); that for `C/C=C\C[C@H](C)[C@H](O)[C@H]1C(=O)N[C@@H](CC)C(=O)N(C)CC(=O)N(C)[C@@H](CC(C)C)C(=O)N[C@@H](C(C)C)C(=O)N(C)[C@@H](CC(C)C)C(=O)N[C@@H](C)C(=O)N[C@@H](C)C(=O)N(C)[C@@H](CC(C)C)C(=O)N(C)[C@@H](CC(C)C)C(=O)N(C)[C@@H](C(C)C)C(=O)N1C` was “inactive”; that for `CN(C)C(=O)CN(c1ccc2c(c1)OCO2)S(C)(=O)=O` was “inactive”. Same read-out and setting: for `CCOC(=O)c1nc(N)sc1C(=O)OCC` the value was “inactive”; for `COc1ccc(-c2nnc(-c3cccnc3)o2)cc1`, 17.8 µM (active); for `Cc1ccc(C(CC(=O)c2ccco2)SCCO)cc1` (stereo unspecified), 2.82 µM (active).

Regarding `NC(N)=Nc1nc2ccc([N+](=O)[O-])cc2[nH]1`, the activity, negative = inhibition is -5.76% [at 11.4 µM] (inactive). For `C/C(CCN1CCc2nc(-c3ccccc3)c(-c3ccccc3)cc2C1)=N\OC[C@@H](O)COCc1ccco1`, the activity, negative = inhibition was -21.9% [at 11.4 µM] (inactive).

On to `O=C1CCCN1CC(O)CS(=O)(=O)c1ccccc1` (stereo unspecified), for which the AC50 entry was “inactive”. The same measure, in the same setting: the value for `O=C(O)[C@@H](O)[C@@H](O)[C@@H](O)[C@@H](O)C(=O)O` (tested in a mixture with another compound) was “inactive”. In the case of `O=C1CC[C@](CCc2nc3ccccc3[nH]2)(c2ccccc2)C(=O)N1`, the activity, negative = inhibition is -21.5% [at 11.4 µM] (inactive). In the case of `O=[N+]([O-])c1ccc(Nc2nc(N/N=C\c3ccc4c(c3)OCO4)nc(N3CCCCC3)n2)cc1`, the AC50 is 2.24 µM (active). `CN(C)S(=O)(=O)c1ccc(NC(=O)COC(=O)c2ccccn2)cc1`: the AC50 entry was “inactive”. The same measure, in the same setting: for `OCCN=C1CCCc2c1[nH]c1ccc(Br)cc21` the value was “inactive”; for `COc1ccc(CCNC[C@H](O)c2ccc(O)cc2)cc1OC`, “inactive”. The same measure, in the same setting: the value for `Cc1cc(=O)oc2cc(O)ccc12` was “inactive”; that for `N[C@@H](C(=O)O)c1ccc(C(=O)O)c(C(=O)O)c1` was 316 nM (active) and inactive and 3.16 µM (active). The same measure, in the same setting: for `CN(C)c1ccc(-c2ccc3ncnc(NCc4ccccc4)c3c2)cc1` the value was 7.94 µM (active).

Turning to `Cc1ccc(C(=O)NC(=S)Nc2ccc(S(=O)(=O)N3CCN(C)CC3)cc2)cc1`, the AC50 is 15.8 µM (active). Same read-out and setting: the value for `Cc1cccc(C)c1NC(=O)CS(=O)CC(=O)Nc1ccc(F)cc1F` (stereo unspecified) was “inactive”.
